# Source: PubChem (Broad Institute)
# STK33 inh = blocks human STK33 kinase activity | Q9BYT3 | ADP-Glo luminescence, MBP substrate | inhibition, % at 12.5 µM | 27,000 compounds, 0.44% hits; in the data active means inhibition above about 20%
# Target sequence (Q9BYT3 whole entry, looked up): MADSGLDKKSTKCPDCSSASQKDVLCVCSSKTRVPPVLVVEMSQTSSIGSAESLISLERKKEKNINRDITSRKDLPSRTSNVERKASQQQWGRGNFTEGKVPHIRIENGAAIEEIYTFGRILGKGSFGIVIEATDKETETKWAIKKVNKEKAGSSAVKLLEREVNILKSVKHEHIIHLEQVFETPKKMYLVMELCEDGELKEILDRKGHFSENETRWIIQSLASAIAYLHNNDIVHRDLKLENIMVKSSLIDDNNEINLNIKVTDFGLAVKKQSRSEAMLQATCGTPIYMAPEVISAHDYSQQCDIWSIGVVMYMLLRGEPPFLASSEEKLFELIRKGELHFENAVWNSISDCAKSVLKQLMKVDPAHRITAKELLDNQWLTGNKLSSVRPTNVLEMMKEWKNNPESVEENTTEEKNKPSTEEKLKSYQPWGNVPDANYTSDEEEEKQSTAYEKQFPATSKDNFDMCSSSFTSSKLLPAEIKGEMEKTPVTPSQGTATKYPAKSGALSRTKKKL
# PD-1 reversal = reversal of PD-1 mediated T-cell inhibition | activation, % (concentration not given with the values) | primary human CD4 T cells, PD-L1 beads, CellTiter-Glo 96 h | 29,000 tested, under 10 active; call rule not given here;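 further: 0% = median vehicle wells and 100% = positive control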
# Starred values were filed as active, the others as inactive; . = no result shown. Only a selection was taken, and hits are over-represented in it overall.
SMILES,STK33 inh,PD-1 reversal
Cc1cc(C(=O)Nc2cccc3c2O[C@H](CN(C)C(=O)NC2CCCCC2)[C@H](C)CN([C@H](C)CO)C3=O)n(C)n1,.,0.2
Cc1noc(C)c1NC(=O)N(C)C[C@H]1Oc2c(NC(=O)C3CCOCC3)cccc2C(=O)N([C@H](C)CO)C[C@@H]1C,.,1.6
O=C1O[C@H](c2ccccc2)[C@H](c2ccccc2)N2[C@H]1[C@@H](C(=O)N1CCCCCCC1)[C@]1(C(=O)Nc3ccc(C#CCCO)cc31)[C@H]2c1ccccc1OCCO,22.0*,.
C=C(C)[C@@H]1CC[C@]2(C(=O)O)CC[C@]3(C)[C@H](CCC4[C@]5(C)C(CC[C@]43C)[C@@](C)(CO)[C@@H](O)[C@@H]5C(=O)O)C12 (stereo not given in full),1.3,-1.0
C[C@@H]1CN([C@@H](C)CO)C(=O)c2cc(NC(=O)Nc3ccc(C(F)(F)F)cc3)ccc2O[C@@H]1CN(C)CC1CCCCC1,1.7,-6.7
O=C1O[C@@H](c2ccccc2)[C@@H](c2ccccc2)N2[C@@H](c3ccc(OCCO)cc3)[C@]3(C(=O)Nc4ccc(C#CC5=CCCCC5)cc43)[C@@H](C(=O)N3CCN(c4ncccn4)CC3)[C@H]12,7.8,.
O=C1O[C@H](c2ccccc2)[C@H](c2ccccc2)N2[C@H]1[C@@H](C(=O)N1CCN(c3ncccn3)CC1)[C@]1(C(=O)Nc3ccc(C#CC4(O)CCCCCC4)cc31)[C@H]2c1ccccc1OCCO,8.6,.
C=CCNC(=O)[C@@H]1[C@H]2C(=O)O[C@H](c3ccccc3)[C@H](c3ccccc3)N2[C@H](c2ccc(OCCO)cc2)[C@@]12C(=O)Nc1ccc(C#Cc3ccc(OC)cc3)cc12,15.4,.
C[C@@H]1CN([C@@H](C)CO)C(=O)c2cc(N(C)C)ccc2O[C@@H]1CN(C)Cc1ccncc1,-0.6,4.2
C=CCNC(=O)[C@@H]1[C@H]2C(=O)O[C@H](c3ccccc3)[C@H](c3ccccc3)N2[C@H](c2ccc(OCCO)cc2)[C@@]12C(=O)Nc1ccc(C#CCNC(N)=O)cc12,20.3*,.
